Here are results for 13 compounds from PubChem BioAssay (NCI).

Assay in all cases: NCI-60 one-dose screen, 48 h (100 = growth as untreated, 0 = no growth, -100 = all killed)
What all share (settings): 10 µM unless noted

In test [1] the test system is NCI-H23 lung.
Test [2] has as its system NCI-H226 lung.
Test [3] deals with NCI-H322M lung.
Test [4] has as its system HOP-62 NSCLC.
In test [5] the test system is NCI-H460 lung.
Test [6] concerns HOP-92 NSCLC.
The subject of test [7] is NCI-H522 lung.
The test system of test [8] is A549/ATCC NSCLC.
Test [9] deals with 786-0 renal.
For test [10], the system named is COLO 205 colon.

Compounds without any hit were thinned out: in the full panel of roughly 83,000, 20% have a hit.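 How to read the values: 0–100, growth inhibition (40 = 60% inhibited); 0, no net growth; -100 to 0, cell death (-40 = 40% of starting cells died; -100 = all dead).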 Values without a mark were called inactive. Activity calls are given as the source filed them. Rule for the calls: active = growth percent below 10; inactive = the rest.

`CCCCCCSc1ncnc2nc[nH]c12`: the growth in test [1] was 92.4%; in test [2] it was 85.5%; in [3], 99.9%; in test [4] it was 95.6%; in test [5], 94.5%; in [6], 68.3%. Besides, the growth in test [7] was 86.3%; in test [8], 96.1%; in test [9], 89.7%; in test [10], 95.2%.
In the case of `CCCCOC(=O)c1cccc([N+](=O)[O-])c1`, the growth in [1] was 101%; in test [2], 104%; in test [3], 106%; in test [4], 109%; in [5] it was 107%; in test [6], 99.8%. For the same compound, the growth is 92.7% in test [7], 107% in test [8], 112% in [9] and 115% in test [10].
`COc1cc(/C=C/C(=O)/C=C/c2ccc(-n3ccnc3C)cc2)ccc1O`: the growth in test [1] was 64%; in [2], 89.1%; in [3], 100%; in test [4], 88.5%; in test [5] it was 81.2%; in test [6], 95.1%. The growth in [7] was 81.4%; in test [8], 62.1%; in test [9] it was 97.2%; in [10], 60.1%.
Consider `C=C(C)[C@@H]1CC[C@]2(C)[C@H](C(=O)C=C3[C@@H]4C[C@](C)(C(=O)N5CCN(C)CC5)CC[C@]4(C)CC[C@]32C)[C@@]1(C)CCC#N`, for which the growth in [1] is -73.6% [100 µM] (active); in test [2], -68.4% [100 µM] (active); in test [3], -98.6% [100 µM] (active); in test [4], -84.5% [100 µM] (active); in test [5], -89.9% [100 µM] (active); in test [6], -45.6% [100 µM] (active). Moreover, the growth in test [7] is -68.9% [100 µM] (active); in [8] it was -67.3% [100 µM] (active); in test [9] it was -85.5% [100 µM] (active); in test [10], -69.4% [100 µM] (active).
Turning to `C[C@@H]1C[C@H]2C(=O)O[C@@H](C)[C@H](NC(=O)[C@H](Cc3cc(F)cc(F)c3)NC(=O)Nc3ccc(Cl)cc3F)C(=O)N3C[C@H](O)C[C@H]3C(=O)N3CCN(C)C[C@H]3C(=O)N[C@@H](C)C(=O)N2C1`, the growth in [1] is 36.2%; in [2] it was 52.6%; in test [3], 72.8%; in [4], 47.8%; in test [5] it was 36%; in test [6], 37.8%. Further, the growth is 26.7% in [7], 53.6% in [8], 74.1% in test [9] and 12% in test [10].
As for `Nc1cc(Cl)cc2cccnc12`, the growth was 88.6% in [1]; 81.4% in test [2]; 116% in test [3]; 95.5% in [4]; 112% in test [5]; 102% in [6]. In addition, the growth in [7] was 96.7%; in [8], 111%; in [9] it was 109%; in test [10] it was 124%.
`CCOC(=O)c1nn(C2CCCCO2)c2ccc(NC(=O)CN3CCCC3)cc12` (stereo not given): the growth in test [1] was 110%; in test [2] it was 110%; in test [3] it was 89.7%; in [4] it was 92.7%; in [5], 100%; in test [6] it was 106%. Moreover, the growth was 97.9% in test [7], 100% in [8], 93.3% in [9] and 126% in [10].
On to `COc1cc(Cl)cc(-c2nn(C(=O)NS(=O)(=O)c3ccccc3)cc2-c2ccncc2)c1`, for which the growth was 90.4% in [1]; 69.3% in test [2]; 96% in test [3]; 68.6% in test [4]; 107% in [5]; 47.7% in [6]. Further, the growth in test [7] is 82.5%; in test [8] it was 78.5%; in test [9] it was 70.9%; in test [10], 69.7%.
As to `CC(C)=CCC[C@](C)(O)[C@H]1CC[C@]2(C)[C@@H]1CC[C@@H]1[C@@]3(C)CC[C@H](OC(=O)CCC(=O)O)C(C)(C)[C@@H]3CC[C@]12C`, the growth in test [1] is 16.9% [100 µM]; in test [2], 27.4% [100 µM]; in test [3] it was 27.4% [100 µM]; in test [4], -5.43% [100 µM] (active); in test [5], 4.47% [100 µM] (active); in test [6], 13.3% [100 µM]. Besides, the growth is 9.19% [100 µM] (active) in test [7], 19.5% [100 µM] in [8], 23% [100 µM] in test [9] and 12.9% [100 µM] in test [10].
In the case of `Cc1ccc(-c2cc(-c3ccc(C)cc3)nc(NCCNc3ccnc4cc(Cl)ccc34)n2)cc1`, the growth in test [1] was -12% (active); in test [2] it was -59.2% (active); in test [3], 14.9%; in test [4], -7.66% (active); in test [5] it was -68.8% (active); in test [6] it was -33.9% (active). The growth is -63.6% (active) in test [7], -56.5% (active) in test [8], -91.4% (active) in test [9] and -85.8% (active) in [10].
`N#Cc1ccc(-c2ccc(COc3ccc(CC4SC(=O)NC4=O)cc3)cc2)cc1` (stereo not given): the growth is 50.7% in test [1]; 86.5% in test [2]; 89.7% in test [3]; 67.1% in [4]; 69.5% in test [5]; 66.8% in [6]. In addition, the growth was 43.8% in test [7], 48.1% in [8], 83% in test [9] and 103% in [10].
As to `Cc1ccc(NC(=S)/N=c2/n(-c3ccccc3)nc3n2CCN3C2=NCCN2)cc1`, the growth is 104% in [1]; 92.3% in [2]; 103% in test [3]; 92.7% in [4]; 104% in test [5]; 75.3% in test [6]. Also, the growth in [7] is 96.7%; in test [8] it was 106%; in [9], 53.5%; in test [10], 106%.
Turning to `CC(C)=CCC[C@](C)(O)[C@H]1CC[C@]2(C)[C@@H]1CC[C@@H]1[C@@]3(C)CC/C(=N/O)C(C)(C)[C@@H]3CC[C@]12C`, the growth in [1] was -56.9% [100 µM] (active); in test [2], 11.3% [100 µM]; in test [3], -1.07% [100 µM] (active); in test [4], -50.9% [100 µM] (active); in test [5], -7.45% [100 µM] (active); in [6], -62% [100 µM] (active). The growth in test [7] is -28.9% [100 µM] (active); in test [8], -70.4% [100 µM] (active); in [9], -21.1% [100 µM] (active); in [10], -43.5% [100 µM] (active).
